Several values for one entry are separate records, joined by “and”; a condition that tells them apart may be missing. Equal entries are not always repeated. Out of some 5,500 compounds screened, about 2,000 (36%) were called active. About 18% were inconclusive and are not listed. Rule as the data show it: active = normalized growth mostly below about 0.91 (no sharp cut-off); inconclusive = no clear call, values can overlap the other calls; inactive = mostly above about 0.92. Some of the results follow.
Experiment: chemical genetic growth profiling, strain panel (AID 1159580);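 also: tested at 20 µM; growth read once vehicle control cultures reached saturation at 30 °C; 1 = growth at the plate median or of vehicle wells; lower values mean less growth of the strain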
Details: S. cerevisiae deletion strains, growth OD

Measured: normalized growth

NC[C@H](O)c1ccc(O)c(O)c1
inactive: locus YAL013W, strain DEP1, active compounds read low 1.01 | locus YAL021C, strain ccr4, active compounds read low 0.984 | locus YAL026C, strain drs2, active compounds read low 0.99 | locus YAL030W, strain snc1, active compounds read low 1.01 | locus YBL061C, strain skt5, active compounds read low 1.01 | locus YBR009C, strain hhf1, active compounds read low 1.01 | locus YBR021W, strain FUR4, active compounds read low 1.01 | locus YBR023C, strain chs3, active compounds read low 1.02 | locus YBR171W, strain sec66, active compounds read low 0.996 | locus YBR229C, strain ROT2, active compounds read low 1.01 | locus YBR231C, strain swc5, active compounds read low 0.984 | locus YBR279W, strain paf1, active compounds read low 1.02 | locus YCL011C, strain gbp2, active compounds read low 0.999 | locus YCL016C, strain dcc1, active compounds read low 1.02 | locus YCL029C, strain bik1, active compounds read low 1.01 | locus YCL061C, strain MRC1, active compounds read low 1.01 | locus YCL069W, strain vba3, active compounds read low 0.991 | locus YCR088W, strain abp1, active compounds read low 1.01 | locus YDL005C, strain med2, active compounds read low 1 | locus YDL035C, strain GPR1, active compounds read low 1.01 | locus YDL040C, strain nat1, active compounds read low 1.01 | locus YDL074C, strain BRE1, active compounds read low 0.986 | locus YDL101C, strain DUN1, active compounds read low 1.01 | locus YDL134C, strain PPH21, active compounds read low 1.02 | locus YDL185W, strain tfp1, active compounds read low 1.01 | locus YDL192W, strain arf1, active compounds read low 1.01 | locus YDR001C, strain nth1, active compounds read low 1 | locus YDR069C, strain doa4, active compounds read low 0.981 | locus YDR101C, strain arx1, active compounds read low 1 | locus YDR137W, strain rgp1, active compounds read low 1.06 | locus YDR150W, strain NUM1, active compounds read low 1 | locus YDR159W, strain sac3, active compounds read low 1.01 | locus YDR162C, strain NBP2, active compounds read low 1 | locus YDR195W, strain ref2 1.01 | locus YDR297W, strain sur2, active compounds read low 1.01 | locus YDR318W, strain mcm21, active compounds read low 1.03 | locus YDR334W, strain swr1, active compounds read low 0.984 | locus YDR335W, strain msn5, active compounds read low 0.999 | locus YDR388W, active compounds read low 1.02 | locus YDR392W, strain spt3, active compounds read low 0.987 | locus YDR502C, strain sam2, active compounds read low 1.02 | locus YEL003W, strain gim4, active compounds read low 0.986 | locus YEL037C, strain rad23, active compounds read low 0.986 | locus YEL061C, strain CIN8 (second series), active compounds read low 0.985 | locus YEL061C, strain CIN8, active compounds read low 1.01 | locus YER015W, strain faa2, active compounds read low 0.99 | locus YER016W, strain bim1, active compounds read low 1 | locus YER110C, active compounds read low 1.02 | locus YER111C, strain swi4, active compounds read low 0.98 | locus YER155C, strain BEM2 (second series), active compounds read low 1 | locus YER155C, strain BEM2, active compounds read low 1.02 | locus YER167W, strain BCK2, active compounds read low 1.02 | locus YFR010W, strain ubp6, active compounds read low 0.953 | locus YGL078C, strain dbp3, active compounds read low 1.01 | locus YGL086W, strain mad1, active compounds read low 0.991 | locus YGL167C, strain pmr1, active compounds read low 1 | locus YGL173C, strain kem1, active compounds read low 0.999 | locus YGL227W, strain vid30, active compounds read low 1 | locus YGL240W, strain doc1, active compounds read low 1.03 | locus YGL248W, strain PDE1, active compounds read low 1.01 | locus YGL253W, strain hxk2, active compounds read low 0.994 | locus YGR135W, strain pre9, active compounds read low 0.998 | locus YGR252W, strain gcn5, active compounds read low 0.958 | locus YHR013C, strain ard1, active compounds read low 1 | locus YHR027C, strain rpn1, active compounds read low 1 | locus YHR030C, strain SLT2, active compounds read low 1.01 and 0.962 | locus YHR079C, strain IRE1 (second series), active compounds read low 1.02 | locus YHR079C, strain IRE1, active compounds read low 0.953 | locus YHR094C, strain hxt1, active compounds read low 1.03 | locus YHR129C, strain ARP1, active compounds read low 0.999 | locus YHR142W, strain chs7, active compounds read low 0.978 | locus YHR200W, strain rpn10, active compounds read low 1.02 | locus YIL066C, strain RNR3, active compounds read low 1.01 | locus YIL073C, strain SPO22, active compounds read low 1.03 | locus YIL125W, strain kgd1, active compounds read low 1.01 | locus YIR030C, strain dcg1, active compounds read low 1.02 | locus YJL092W, strain hpr5, active compounds read low 1 | locus YJL095W, strain BCK1 (second series), active compounds read low 1.01 | locus YJL095W, strain BCK1, active compounds read low 0.994 and 0.971 | locus YJL115W, strain asf1, active compounds read low 1 | locus YJL129C, strain trk1, active compounds read low 0.952 | locus YJL134W, strain LCB3, active compounds read low 1.01 | locus YJL154C, strain vps35, active compounds read low 1 | locus YJL164C, strain tpk1, active compounds read low 1.01 | locus YJL166W, strain qcr8, active compounds read low 1.02 | locus YJL168C, strain set2, active compounds read low 1.02 | locus YJL187C, strain SWE1 (second series), active compounds read low 1.01 | locus YJL187C, strain SWE1, active compounds read low 0.999 | locus YJR043C, strain POL32, active compounds read low 1.02
